A short description of experiment [1]: qHTS assay to identify small molecule agonists of the vitamin D receptor (VDR) signaling pathway - cell viability counter screen (AID 743224; active = well fitted curve in the direction sought with a large enough effect in the repeat runs; an effect the other way counts as inactive or inconclusive; note: series mostly up to about 63 µM; % is set by controls: 0 for no effect and ±100 for the full control effect; nearly all actives have a fitted effect of over 50% in size). The essentials:
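Counter screen for cytotoxicity: VDR-bla cells at 2,000 cells/well, 16 h compound exposure, then CellTiter-Glo luminescence after the beta-lactamase measurement.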
A general note: Quantitative high-throughput screening tests each substance at several concentrations.

Experiment [2] is described as follows: qHTS assay to identify small molecule antagonists of the vitamin D receptor (VDR) signaling pathway - cell viability counter screen (AID 743225; active = well fitted curve in the direction sought with a large enough effect in the repeat runs; an effect the other way counts as inactive or inconclusive; note: % is set by controls: 0 for no effect and ±100 for the full control effect; nearly all actives have a fitted effect of over 50% in size). The essentials:
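Viability counter screen run in the same wells as the beta-lactamase reporter assay: HEK 293T VDR-UAS-bla cells, 16 h compound exposure at 37C with 3 nM (final) 1-alpha,25-dihydroxyvitamin D3. CellTiter-Glo luminescence, 30 min, room temperature.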

Experiment [3] can be described thus: qHTS assay to identify small molecule agonists of the NFkB signaling pathway (AID 1159509; active = well fitted curve in the direction sought with a large enough effect in the signal ratio in the repeat runs, not every such curve was filed as active; the % refers to the signal ratio; note: series mostly up to about 61 µM; % is set by controls: 0 for no effect and ±100 for the full control effect). The method in brief: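 Agonist activity was read as beta-lactamase-driven FRET change (460 and 530 nm emission, 405 nm excitation) following 1.5 hr substrate loading at room temperature. Beforehand, ME-180 NFkB-bla reporter cells were treated with compounds for 5 hr at 37 C.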

Experiment [4] in a line: qHTS assay to identify small molecule agonists of the NFkB signaling pathway - cell viability counter screen (AID 1159515). Note: series mostly up to about 61 µM; % is set by controls: 0 for no effect and ±100 for the full control effect; nearly all actives have a fitted effect of over 55% in size. The essentials: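 Counter screen run alongside the NFkB-bla agonist assay: ME-180 reporter cells exposed to compounds for 5 hr, then lysed with CellTiter-Glo in the same wells. Luminescence, read after 30 min, reflects viable cells.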
Experiment [5] can be described thus: qHTS assay to identify small molecule agonists of the endoplasmic reticulum stress response signaling pathway - cell viability counter screen (AID 1159517). Note: series mostly up to about 61 µM; % is set by controls: 0 for no effect and ±100 for the full control effect; nearly all actives have a fitted effect of over 50% in size. The essentials:
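ESRE-bla HeLa cells (1,500/well) were plated overnight at 37 C and exposed to compounds for 5 hr. After the 2 hr beta-lactamase substrate read, CellTiter-Glo went into the same wells, and luminescence was read after 30 min at room temperature.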

In experiment [6] the target is Nuclear receptor ROR-gamma (Homo sapiens) (UniProt P51449). The experiment is described as follows: qHTS assay to identify small molecule antagonists of the retinoid-related orphan receptor gamma (ROR-gamma) signaling pathway (AID 1159521; active = well fitted curve in the direction sought with a large enough effect in the repeat runs; an effect the other way counts as inactive or inconclusive; note: nearly all actives have a fitted effect of over 50% in size; note: potency is the fitted concentration of half-maximal effect; for activity change, negative = inhibition: top concentration of the series differs between compounds; % is set by controls: 0 for no effect and ±100 for the full control effect). The method in brief: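 Luminescence readout (ONE-Glo, 30 min RT) after 16 h doxycycline induction; loss of signal scored as antagonism. CHO cells with TET-inducible RORγ and RORE-LUC reporter; compounds added 2 h before 1 uM final doxycycline.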

Experiment [7] in a line: qHTS assay to identify small molecule agonists of the AP-1 signaling pathway - cell viability counter screen (AID 1159525). Note: nearly all actives have a fitted effect of over 55% in size. The essentials:
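Intracellular ATP by Cell Titer Glo luminescence (30 min, RT) in the same ME-180 AP-1-bla wells after the 5 h compound exposure at 37 °C. Normalised to tetra n-octyl ammonium bromide and DMSO controls.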

Experiment [8] can be described thus: qHTS assay to identify small molecule agonists of the AP-1 signaling pathway (AID 1159526). Note: % is set by controls: 0 for no effect and ±100 for the full control effect.
The nature of experiment [9]: qHTS assay to identify small molecule antagonists of the retinoid-related orphan receptor gamma (ROR-gamma) signaling pathway - cell viability counter screen (AID 1159520; active = well fitted curve in the direction sought with a large enough effect in the repeat runs; an effect the other way counts as inactive or inconclusive). The method in brief: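 Cytotoxicity was read from cellular ATP (CellTiter-Glo luminescence) after 16 hr at 37 C with 1 uM doxycycline induction. The inducer was added 2 hr after compound transfer to Tet-on ROR gamma CHO cells.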

The nature of experiment [10]: qHTS assay to identify small molecule agonists of the endoplasmic reticulum stress response signaling pathway (AID 1159516; active = well fitted activation curve with a large enough effect in the signal ratio in the repeat runs, not every such curve was filed as active; the % refers to the signal ratio; note: % is set by controls: 0 for no effect and ±100 for the full control effect). The method in brief:
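For this screen, HeLa cells stably carrying beta-lactamase under the ER stress response element received test compounds, positive controls or DMSO for 5 hr at 37 C; B/G FRET substrate was then added and dual-wavelength emission recorded.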

Records with an inconclusive call do not appear. Unmarked numbers belong to inactive results. Activity calls are given as the source filed them. Unless noted, calls come from the whole dose curve.

Take `O=Cc1ccc(Cl)c([N+](=O)[O-])c1`: the call in experiment [1], in [2], in experiment [3], in [4], in [5] and in [7] was inactive. In addition, the Potency in experiment [6] is 54.5 µM (active). The Potency entry in [8] is “inactive”.
For `CC(C)Cc1nccs1`, the compound was called inactive in [1], in experiment [2], in experiment [3], in experiment [4], in experiment [5] and in experiment [7]. For the same compound, the Potency entry in experiment [9], in experiment [6] and in experiment [8] was “inactive” throughout.
Consider `Nc1nc(Cl)nc2c1ncn2[C@H]1C[C@H](O)[C@@H](CO)O1`, for which the compound was called inactive in experiment [2], in experiment [3], in [4], in experiment [10], in experiment [5] and in [7]. Besides, the Potency entry in [6] and in [8] was “inactive” throughout.
For `CC(C)(C)c1ccc(CCC=O)cc1`, the call in [2], in experiment [3], in experiment [4], in [10], in [5] and in [7] was inactive. Besides, the Potency result in experiment [6] and in experiment [8] was “inactive” each time.
In the case of `O=C(O)c1ccc2c(c1)nc(C(=O)NC1CCN(C3CC3)CC1)n2Cc1cc(-c2ccc(Cl)s2)on1`, the compound was called inactive in experiment [1], in [2], in experiment [3], in [4] and in experiment [5]. The activity, negative = cytotoxicity in experiment [9] was -12.3% [at 19 µM]. For the same compound, in [6], the activity change, negative = inhibition is -14.3% [at 19 µM]. For the same compound, the viability change, negative = cytotoxic in [7] is 0.765% [at 15.8 µM]. For the same compound, the activation in experiment [8] was -0.694% [at 15.8 µM].
For `CCC(=O)O[C@@H]1C[C@H]2CC[C@]1(C)C2(C)C`, the outcome in experiment [1], in [3], in experiment [4], in [5] and in [7] was inactive. Further, the Potency entry in [6] was “inactive”.
Regarding `O=C(O)c1cc(C(=O)O)cc([N+](=O)[O-])c1`, the outcome in [1], in [2], in experiment [3], in [4], in [5] and in experiment [7] was inactive. The Potency entry in experiment [9], in [6] and in experiment [8] was “inactive” throughout.
Regarding `C[C@@H](O)[C@H]1C(=O)N2C(C(=O)O)=C(S[C@@H]3CN[C@H](CNS(N)(=O)=O)C3)[C@H](C)[C@H]12`, the outcome in experiment [4], in [10], in [5] and in experiment [7] was inactive. Moreover, the Potency entry in experiment [9], in experiment [6] and in [8] was “inactive” each time.
As for `CCCCC(CC)COCCC#N` (stereo unspecified), the compound was classed as inactive in [1], in experiment [2], in experiment [3], in experiment [4], in [5] and in experiment [7]. The Potency result in [9], in [6] and in experiment [8] was “inactive” throughout.
With `C=CC(=O)OCCCCCCCCCC`, the compound was classed as inactive in experiment [2], in experiment [3], in [4], in experiment [10], in experiment [5] and in [7]. Further, in experiment [6], the Potency result was “inactive”.
In the case of `CCC(C(=O)O)c1ccc(N2Cc3ccccc3C2=O)cc1` (stereo unspecified), the compound was called inactive in experiment [1], in experiment [2], in [3], in experiment [4], in experiment [5] and in experiment [7]. Besides, the Potency entry in experiment [9], in experiment [6] and in experiment [8] was “inactive” each time.
As for `COc1cc(CNC(=O)CCCC/C=C/C(C)C)ccc1O`, the result in experiment [2], in experiment [3], in [4], in experiment [10], in [5] and in experiment [7] was inactive. The Potency result in [6] and in experiment [8] was “inactive” throughout.
On to `CNc1ccccc1`, for which the compound was classed as inactive in experiment [1], in [2], in experiment [3], in experiment [4], in experiment [5] and in experiment [7]. In addition, the Potency result in experiment [9], in experiment [6] and in [8] was “inactive” in each case.
As for `c1ccc(CN(Cc2ccccc2)Cc2ccccc2)cc1`, the outcome in experiment [2], in [3], in experiment [4], in experiment [10], in [5] and in experiment [7] was inactive. Moreover, the Potency result in experiment [6] and in experiment [8] was “inactive” in each case.
For `C=C(C)C(=O)OCCCCCCCCCCOC(=O)C(=C)C`, the result in [2], in [3], in experiment [4], in experiment [5] and in [7] was inactive. The Potency entry in experiment [6] and in experiment [8] was “inactive” each time.
Take `O=C(O)c1ccc(O)c(O)c1`: the compound was classed as inactive in [1], in experiment [2], in experiment [3], in [4], in experiment [5] and in experiment [7]. Further, the Potency result in experiment [9], in [6] and in experiment [8] was “inactive” in each case.
With `CC(C)(C)NCC(O)COc1ccc(NC(=O)NC2CCCCC2)cc1` (stereo unspecified), the outcome in experiment [1], in experiment [2], in experiment [3], in experiment [4], in experiment [5] and in experiment [7] was inactive. The Potency result in experiment [9], in experiment [6] and in experiment [8] was “inactive” each time.
As for `OCCc1ccncc1`, the compound was called inactive in [1], in [2], in experiment [3], in experiment [4], in experiment [10] and in [5]. For the same compound, in experiment [7], the result was inactive. For the same compound, the Potency result in experiment [6] is “inactive”.
`CC(CN=Cc1ccccc1O)N=Cc1ccccc1O` (stereo unspecified): the result in [1], in experiment [3], in experiment [4], in experiment [5] and in [7] was inactive. For the same compound, the Potency entry in [9], in [6] and in [8] was “inactive” each time.
For the compound `Cc1cccc(C)c1NC(=O)CN1CCCC1`, the result in experiment [1], in experiment [2], in experiment [3], in [4], in [5] and in experiment [7] was inactive. Besides, in [6], the Potency entry is “inactive”.
On to `O=C1C=CCCC1`, for which the call in [1], in [2], in [3], in [4], in experiment [5] and in experiment [7] was inactive. In addition, the Potency entry in experiment [9], in experiment [6] and in [8] was “inactive” in each case.
For the compound `CCCCCCCCCCCC(=O)OCC`, the compound was called inactive in experiment [1], in experiment [2], in experiment [3], in [4], in experiment [5] and in experiment [7]. Further, the Potency result in experiment [9], in [6] and in [8] was “inactive” throughout.
Regarding `O=S(=O)(O)c1cc(Cl)c(Cl)cc1Cl`, the result in [4], in experiment [10], in experiment [5] and in [7] was inactive. The Potency result in [9], in [6] and in experiment [8] was “inactive” throughout.
On to `OCCOc1cccc(OCCO)c1`, for which the compound was called inactive in experiment [1], in experiment [2], in [3], in [4], in experiment [5] and in experiment [7]. In addition, the Potency result in [9], in experiment [6] and in experiment [8] was “inactive” throughout.
Take `CC(COc1ccccc1)NC(C)C(O)c1ccc(O)cc1` (stereo unspecified): the compound was classed as inactive in [2], in experiment [3], in [4], in experiment [10], in [5] and in experiment [7]. For the same compound, in experiment [6], the Potency entry is “inactive”.
Turning to `COc1ccnc2c1CCCCC2S(=O)c1nc2ccccc2[nH]1` (stereo unspecified), the compound was called inactive in experiment [1], in experiment [2], in experiment [4], in experiment [10], in [5] and in experiment [7]. The Potency result in experiment [9], in experiment [6] and in experiment [8] was “inactive” in each case.
Turning to `Cc1ccc2ccccc2c1[N+](=O)[O-]`, the result in [1], in [2], in experiment [4], in [10], in experiment [5] and in experiment [7] was inactive. For the same compound, the Potency result in experiment [6] and in [8] was “inactive” in each case.
Turning to `Cc1nc2sccn2c(=O)c1CCN1CCC(=C(c2ccc(F)cc2)c2ccc(F)cc2)CC1`, the compound was classed as inactive in experiment [1], in [4], in [10], in experiment [5] and in [7]. The Potency entry in experiment [9], in [6] and in experiment [8] was “inactive” throughout.
`Cc1cc(C)c(C)c(O)c1`: the call in experiment [1], in experiment [2], in experiment [4], in experiment [5] and in experiment [7] was inactive. Moreover, the Potency result in experiment [9] and in experiment [6] was “inactive” in each case.
Consider `CC(=O)Nc1ccn(C2COC(COC(=O)c3ccccc3)O2)c(=O)n1` (stereo unspecified), for which the outcome in experiment [1], in [2], in experiment [4], in experiment [10], in experiment [5] and in experiment [7] was inactive. Besides, the Potency entry in experiment [9], in experiment [6] and in experiment [8] was “inactive” throughout.
For `CCC(=O)O[C@]1(C(=O)COC)[C@@H](C)C[C@H]2[C@@H]3CCC4=CC(=O)C=C[C@]4(C)C3(F)[C@@H](O)C[C@@]21C` (stereo partly specified), the call in experiment [1], in experiment [2], in experiment [4], in [5] and in experiment [7] was inactive. In addition, the Potency entry in [9], in experiment [6] and in [8] was “inactive” in each case.
With `CC(=O)OCC(=O)[C@@]1(O)CC[C@H]2[C@@H]3CCC4=CC(=O)C=C[C@]4(C)[C@@]3(F)[C@@H](O)C[C@@]21C`, the result in experiment [1], in experiment [2], in experiment [4], in experiment [10], in experiment [5] and in experiment [7] was inactive. Further, the Potency entry in [9], in [6] and in experiment [8] was “inactive” each time.

The values are drawn from PubChem BioAssay (Tox21).
